The structures appear in SMILES notation. Records with an inconclusive call do not appear. Active and inactive are the calls of the source. Rule for the calls: active = hit-call score of the fitted dose curve at least 0.9, where 1 is the maximum; inconclusive = response in the unintended direction; inactive = score below 0.9.

The results in this text go back to PubChem BioAssay (EPA / NIEHS).

In the assay the target is Peroxisome proliferator-activated receptor gamma (Homo sapiens) (UniProt P37231). Nature of the assay: NVS_NR_hPPARg: NovaScreen (NVS) Nuclear Receptor Binding Assay for human Peroxisome Proliferator-activated Receptor gamma (PPARg) (AID 2283370). The procedure, abridged: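 Fluorescence polarization measures competitive binding to extracted PPARg in a cell-free format. Reading is taken at 2 h; activity is signal loss relative to DMSO. Screening at 25 uM in duplicate preceded confirmatory dose series.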
Chain of Peroxisome proliferator-activated receptor gamma (Homo sapiens) (P37231 whole entry, looked up): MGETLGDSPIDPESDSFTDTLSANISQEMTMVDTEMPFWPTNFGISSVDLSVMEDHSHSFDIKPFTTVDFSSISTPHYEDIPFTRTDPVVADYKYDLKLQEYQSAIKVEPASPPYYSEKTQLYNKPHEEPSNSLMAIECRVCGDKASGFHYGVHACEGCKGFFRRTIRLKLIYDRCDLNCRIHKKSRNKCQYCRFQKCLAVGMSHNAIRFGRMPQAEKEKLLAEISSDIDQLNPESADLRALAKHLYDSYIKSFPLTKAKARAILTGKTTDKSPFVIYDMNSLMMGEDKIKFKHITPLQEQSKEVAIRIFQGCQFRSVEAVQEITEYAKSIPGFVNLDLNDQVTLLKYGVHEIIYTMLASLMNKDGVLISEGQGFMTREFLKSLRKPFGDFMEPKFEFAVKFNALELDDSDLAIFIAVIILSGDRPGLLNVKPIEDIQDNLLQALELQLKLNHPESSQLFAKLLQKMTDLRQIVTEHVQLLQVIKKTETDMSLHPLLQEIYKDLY
As to `CC(C)NCC(O)c1ccc(O)c(O)c1` (centres undefined), the AC50 (usually the concentration giving half of the maximal activity seen) was 9.71 µM (active).

As for `C/C=C/C=C/C(=O)O`, the compound was classed as inactive.

In the case of `CN(C)C(=O)NC1(c2ccccc2)CCN(CC[C@@]2(c3ccc(F)c(F)c3)CN(C(=O)c3ccccc3)CCO2)CC1`, the result was inactive.

Consider `S=c1[nH]c2ccccc2s1`, for which the compound was classed as inactive.

Regarding `CCCCC(CC)COP(=O)(OCC(CC)CCCC)OCC(CC)CCCC` (centres undefined), the outcome was inactive.

As to `CCC(C)N(C)C(=O)c1cc2ccccc2c(-c2ccccc2Cl)n1` (centres undefined), the half-maximal activity concentration (AC50) is 5.15 µM (active).

With `Cn1cnc2c1c(=O)[nH]c(=O)n2C`, the call was inactive.

In the case of `CO[C@@H]1COCC[C@@H]1N[C@@H]1CC[C@@](C(=O)N2CCc3ncc(C(F)(F)F)cc3C2)(C(C)C)C1`, the concentration at half-maximal activity (AC50) was 15.8 µM (active).

As for `CCCCCCCCCCCCCCOS(=O)(=O)O`, the AC50 is 1.78 µM (active).

For `CCOCCOCCO`, the result was inactive.

As to `CCc1nc(N)nc(N)c1-c1ccc(Cl)cc1`, the result was inactive.

Turning to `CCCCCCC(CCCCCCCCCCC(=O)OCC(COC(C)=O)OC(C)=O)OC(C)=O` (centres undefined), the result was inactive.

For the compound `O=C(NS(=O)(=O)/C=C/c1cccs1)c1ccc(F)cc1Br`, the AC50 is 40.7 µM (active).

`OCC(O)CO`: the AC50 is 0.00229 µM (active).
